Assay outcomes from PubChem BioAssay.
PLK1 PBD block: qHTS for Inhibitors of PLK1-PDB (polo-like kinase 1 - polo-box domain): Primary Screen. Serine/threonine-protein kinase PLK1 (Homo sapiens), P53350. Plk1 PBD binding of FITC phosphopeptide, fluorescence polarization. Potency, µM, usual class: inhibitors. 2.8% of 360,000 active; further: series mostly up to about 57 µM; nearly all actives have a fitted effect of over 65% in size
Tb PFK block: qHTS Assay to Find Inhibitors of T. brucei phosphofructokinase; ATP-dependent 6-phosphofructokinase (Trypanosoma brucei brucei), O15648; T. brucei PFK, ADP-Glo luminescence; Potency, µM (series often up to 57.5 µM), actives largely listed as inhibitors; 0.17% of 330,000 active; AID 485367, 2010; further: nearly all actives have a fitted effect of over 60% in size
Target sequence (O15648 whole entry, looked up): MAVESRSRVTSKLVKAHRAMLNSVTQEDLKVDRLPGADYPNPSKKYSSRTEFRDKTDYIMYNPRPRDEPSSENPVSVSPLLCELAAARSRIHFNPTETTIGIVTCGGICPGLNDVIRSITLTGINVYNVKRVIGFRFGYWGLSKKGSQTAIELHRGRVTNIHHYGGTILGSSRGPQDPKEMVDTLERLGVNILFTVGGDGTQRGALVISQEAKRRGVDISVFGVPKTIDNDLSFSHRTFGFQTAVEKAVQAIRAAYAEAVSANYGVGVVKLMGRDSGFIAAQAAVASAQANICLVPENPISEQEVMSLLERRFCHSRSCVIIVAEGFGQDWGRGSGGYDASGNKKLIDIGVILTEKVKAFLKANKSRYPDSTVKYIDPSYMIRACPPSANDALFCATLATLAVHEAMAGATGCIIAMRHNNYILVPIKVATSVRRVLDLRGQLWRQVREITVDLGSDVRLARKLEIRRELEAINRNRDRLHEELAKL
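Luminescent ADP detection (ADP-Glo, two-step: ATP depletion then ADP-to-ATP conversion for luciferase) reported PFK activity after 45 min room-temperature reaction of 1.25 nM enzyme with 0.5 mM F6P and 0.1 mM ATP at pH 8.0.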
VDR inh: Inhibitors of the vitamin D receptor (VDR): qHTS | Vitamin D3 receptor (Homo sapiens), P11473 | VDR-SRC2-3 peptide fluorescence polarization, 2 h | Potency, µM, usual class: inhibitors | 0.93% of 400,000 active
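FP read-out; VDR + SRC2-3 coactivator peptide; 23 nl compound by pintool; 2 h RT incubation; reagents held at 4 deg C, protected from light.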
S-ASM inh: Inhibitors of Secretory Acid Sphingomyelinase (S-ASM): qHTS | Sphingomyelin phosphodiesterase (Homo sapiens), P17405 | placental ASM, HMU-PC fluorogenic substrate, 60 min | Potency, µM (top dose mostly 57.5 µM), hits mostly inhibitors | 0.006% of 340,000 active | AID 504937, 2011
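Fluorogenic HMU-PC substrate (9 uM final) is turned over by placental ASM in 60 min at 37 C after a 10 min compound preincubation. Reaction ended by alkaline stop (pH 10), with fluorescence read at 386/447 nm.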
TDP1 inh: qHTS Assay for Inhibitors of Tyrosyl-DNA Phosphodiesterase (TDP1); 0.28% of 350,000 active; recombinant TDP1, AlphaScreen DNA substrate cleavage; Potency, µM (series often up to 130 µM), usual class: inhibitors; further: nearly all actives have a fitted effect of over 40% in size
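Here, a 5' biotin and 3' phosphotyrosine-FITC DNA oligonucleotide reports Tdp1 activity: intact substrate bridges AlphaScreen beads, while cleavage leaves a 3' phosphate and drops signal. All incubations at room temperature.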
Pin1 inhibitor: qHTS Assay to Find Inhibitors of Pin1; Peptidyl-prolyl cis-trans isomerase NIMA-interacting 1 (Homo sapiens), Q13526; Pin1 FP peptide displacement, HiFluor488, 10 min; Potency, µM (doses to about 115 µM), usual class: inhibitors; 0.009% of 390,000 active; AID 504891, 2011; active means well fitted inhibition curve with a large enough effect in the polarisation, with a control signal flat, not every such curve was filed as active; inconclusive means small, poorly fitted or top-dose-only effect, or effect the other way, or a change in a side signal; inactive means no such curve, though single readings can be large or run the other way; the % refers to the polarisation
Numbers stand for hits; 0 = inactive; ? = inconclusive; - = no result shown; [ ] = remark or other dose. Hits are enriched below; roughly 3.1% of the tested compounds scored in any of these assays. Unless noted, the call rests on the fitted dose curve; in most records, active means well fitted curve in the direction sought with a large enough effect; inconclusive means small, poorly fitted or top-dose-only effect, or another doubt; inactive means no such curve, though single readings can be large; an effect the other way counts as inactive or inconclusive.

SMILES	PLK1 PBD block	Tb PFK block	VDR inh	S-ASM inh	TDP1 inh	Pin1 inhibitor
c1ccc(CNc2nc(-c3ccc4c(c3)OCO4)nc3ccccc23)cc1	-	-	45µM	-	-	-
COC(=O)CC1(C(=O)OC)Nc2cc(Cl)c(Cl)cc2S(=O)(=O)N1O (stereo unspecified)	9.5µM	-	-	-	-	-
O=C(O)c1cccc(-c2nnn(Cc3ccccc3Cl)n2)c1	21.2µM	0	0	0	0	0
O=C(Cc1nnc(-c2nc3ccccc3[nH]2)o1)Nc1cc(C(F)(F)F)ccc1Cl	-	-	-	-	0	?
CCOC(=O)N/N=C1/C[C@@H](O)[C@@H](O)[C@@H]2[C@H]3C(=O)N(c4ccc(F)cc4F)C(=O)[C@@H]3CC[C@H]12	-	-	-	-	0[21 µM]	-
CC(=O)C(=O)O	-	-	0	-	0	-
O=C(Nc1cccc(-n2cnnn2)c1)c1ccc(Cl)cc1Cl	30µM	0	0	0	0	0
CCOC(=O)c1csc(NC(=O)CSc2nnc(C3CC3)n2C)n1	26.7µM	0	0	0	0	0
Cc1c(C)c2c(c(C)c1O)CCC(C)(COc1ccc(Cc3sc(=O)[nH]c3O)cc1)O2 (stereo unspecified)	-	-	0	-	0	-
O=S(=O)(c1ccc2c(Cl)cccc2c1)N1CCN(c2nc(-c3cccs3)nc3ccccc23)CC1	-	-	0	-	0	0
O=c1c2ccccc2nc2sc(Nc3ccc(F)cc3)nn12	-	0	0	0	56µM	0
Cc1ccc(N/C=C(\[N+](=O)[O-])S(=O)(=O)c2ccccc2)cc1	0	0	0	0	0	0
CCNc1nc(C#N)nc(Nc2ccccc2)n1	-	-	?	-	0	0
Cc1ccc(S(=O)(=O)N(CC(=O)Nc2ccccc2C(=O)O)c2cccc(Cl)c2C)cc1	30µM	0	0	0	0	?
O=c1/c(=C/c2ccccn2)sc2nc3ccccc3n12	0	0	0	0	0	-
CNC(=S)N(Cc1ccco1)Cc1cc2cc3c(cc2[nH]c1=O)OCCO3	26.7µM	0	0	0	0	0
CCCSc1nc2c([nH]c3ccccc32)c(=O)n1C	-	-	0	-	0	0
CS(=O)(=O)c1cccc(-c2nnc(NC(=O)c3ccc4c(c3)OCCO4)o2)c1	-	-	0	-	0	0
CCc1nnc(NS(=O)(=O)c2ccc(NC(=S)NC(=O)/C=C/c3ccc(F)cc3)cc2)s1	16.8µM	0	?	0	0	-
CCc1ccc(CN(Cc2ccco2)c2cnc(S(C)(=O)=O)nc2C(=O)Nc2cccc(C)c2)cc1	-	-	0	-	0	0
CC1Sc2ccc(C(=O)NCc3ccccn3)cc2NC1=O (stereo unspecified)	16.8µM	?	79.4µM	0	0	0
